Test [1] in a line: ATG_XTT_Cytotoxicity: Cytotoxicity Assessment in the Attagene TRANS-FACTORIAL HepG2 Assay (AID 2283584; active = hit-call score of the fitted dose curve at least 0.9, where 1 is the maximum;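 as to AC50: cells exposed to compound for 24 h before reading; active means loss of viability signal versus DMSO baseline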). A digest of the protocol: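 Viability endpoint from XTT after 24 h chemical exposure of reporter-transfected human HepG2 liver cells; signal loss fitted relative to DMSO negative control.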
Test [2] is described as follows: CEETOX_H295R_11DCORT: CeeTox H295R High-throughput Steroidogenesis Assay for 11-Deoxycortisol (11DCORT) (AID 2283432).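 As to AC50: 11-deoxycortisol secreted into the medium measured by LC-MS/MS.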 The conditions noted are these: actives raise or lower the signal. A digest of the protocol: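 Adrenal carcinoma line H295R, run per OECD 456 with minor changes, was forskolin-stimulated (10 uM, 48 h) before a 48 h chemical exposure at 0.1% DMSO. Secreted 11-deoxycortisol was quantified by HPLC-MS/MS.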

The nature of test [3]: CEETOX_H295R_OHPREG: CeeTox H295R High-throughput Steroidogenesis Assay for OH-Pregnenolone (OHPREG) (AID 2283434). Conditions: actives raise or lower the signal. The method in brief: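 Hormone levels in spent medium were measured by tandem mass spectrometry following liquid-liquid extraction. Cells (H295R) had been forskolin-stimulated (10 uM, 48 h) before a 48 h chemical exposure at 0.1% DMSO, with activity fitted in both directions against DMSO.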

Test [4] in a line: CEETOX_H295R_OHPROG: CeeTox H295R High-throughput Steroidogenesis Assay for OH-Progesterone (OHPROG) (AID 2283435).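 As to AC50: 17alpha-hydroxyprogesterone secreted into medium measured by HPLC-MS/MS.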 Conditions: actives raise or lower the signal. The method in brief: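 Secreted 17alpha-hydroxyprogesterone is read by tandem MS from media of forskolin-primed H295R cells dosed with chemical for 48 h. Activity is fitted in both directions against DMSO baseline; cytotoxic concentrations are re-tested diluted.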

A short description of test [5]: CEETOX_H295R_CORTIC: CeeTox H295R High-throughput Steroidogenesis Assay for Corticosterone (CORTIC) (AID 2283437).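 Also: corticosterone secreted into medium quantified by mass spectrometry.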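 As to AC50: human H295R adrenal cells prestimulated with forskolin before chemical exposure.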 Conditions: actives raise or lower the signal. The method in brief:
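Corticosterone secreted into medium is measured by reverse-phase HPLC with tandem MS following liquid-liquid extraction. Cells are forskolin-stimulated (10 uM, 48 h) before 48 h test exposure; activity fitted in both directions against DMSO.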

The nature of test [6]: CEETOX_H295R_DOC: CeeTox H295R High-throughput Steroidogenesis Assay for DOC (AID 2283439). The conditions noted are these: actives raise or lower the signal. A digest of the protocol: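 Secreted DOC was quantified from H295R media by HPLC-MS/MS after 48 h chemical exposure following 48 h forskolin (10 uM) prestimulation. Values were fitted in both directions relative to DMSO, the negative control and baseline.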

Test [7] is described as follows: CEETOX_H295R_ESTRADIOL: CeeTox H295R High-throughput Steroidogenesis Assay for Estradiol (AID 2283440).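 Also: estradiol secreted into medium quantified by LC-MS/MS after dansyl derivatisation.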 Conditions: actives raise or lower the signal. The method in brief: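 Estradiol in spent medium measured by LC-MS/MS after dansyl chloride derivatisation. Forskolin-primed (10 uM, 48 h) human adrenal H295R cells received test chemical 48 h at 0.1% DMSO; concentrations lowered until MTT viability >/=70%.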

A short description of test [8]: CEETOX_H295R_ESTRONE: CeeTox H295R High-throughput Steroidogenesis Assay for Estrone (AID 2283441).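 Also: estrone secreted into medium measured by LC-MS/MS after dansyl derivatization.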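 As to AC50: human adrenal H295R cells prestimulated with forskolin for two days.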 The conditions noted are these: actives raise or lower the signal. A digest of the protocol:
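H295R cells; 48 h forskolin (10 uM) prestimulation; 48 h compound exposure, 0.1% DMSO final. Medium estrone: MTBE extraction, dansyl derivatization, HPLC-MS/MS. Bidirectional fit vs DMSO.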

Test [9] is described as follows: CEETOX_H295R_PROG: CeeTox H295R High-throughput Steroidogenesis Assay for Progesterone (PROG) (AID 2283442).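 As to AC50: human H295R adrenal cells primed with 10 µM forskolin before dosing.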 The conditions noted are these: actives raise or lower the signal. The method in brief: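 Progesterone secreted by human H295R cells was measured by LC-MS/MS following 48 h chemical exposure at 0.1% DMSO, preceded by 48 h forskolin (10 uM) stimulation. Same-well MTT viability; cytotoxic concentrations diluted 10- or 100-fold and retested.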

Test [10] can be described thus: CEETOX_H295R_ANDR: CeeTox H295R High-throughput Steroidogenesis Assay for Androstenedione (ANDR) (AID 2283436). The conditions noted are these: actives raise or lower the signal. The method in brief: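 Read-out is androstenedione secreted into medium, measured by tandem mass spectrometry after liquid-liquid extraction. Cells were H295R, dosed for 48 h per modified OECD 456; activity fitted in both directions relative to DMSO.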

Test [11] can be described thus: CEETOX_H295R_TESTO: CeeTox H295R High-throughput Steroidogenesis Assay for Testosterone (TESTO) (AID 2283457).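 As to AC50: cells exposed to chemicals for 48 h before medium collection.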 Conditions: actives raise or lower the signal. The method in brief:
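Testosterone secreted into the medium over 48 h by H295R cells (maximum passage 10) was quantified by LC-MS/MS after MTBE extraction. Fitted in both directions against DMSO, with concentrations diluted until MTT viability was ≥70%.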

Test [12] can be described thus: TOX21_p53_BLA_p2_viability: Viability Assessment in the Tox21 HCT-116 p53 Agonism Beta-lactamase Assay, Phase 2 (AID 2283591; active = hit-call score of the fitted dose curve at least 0.9, where 1 is the maximum;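 also: compound exposure lasted 16 h at 37 °C; actives lower the ATP signal meaning cytotoxicity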). The method in brief: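 Cytotoxicity readout: CellTiter-Glo ATP luminescence, 30 min at room temperature, after the beta-lactamase read. Cells were HCT116 exposed 16 h at 37C to compounds pin-transferred at 217-fold dilution from DMSO stocks.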

The target in test [13] is Cellular tumor antigen p53 (Homo sapiens) (UniProt P04637). The test is described as follows: TOX21_p53_BLA_p2_ratio: Tox21 HCT-116 p53 Agonism Beta-lactamase Assay, Ratio, Phase 2 (AID 2283592; active = hit-call score of the fitted dose curve at least 0.9, where 1 is the maximum). A digest of the protocol: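 Gain-of-signal p53 agonism was scored from the beta-lactamase FRET ratio (460/530 nm, 405 nm excitation) in HCT116 cells treated 16 h at 37C, 5% CO2, with DMSO serving as negative control and baseline.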
Sequence of Cellular tumor antigen p53 (Homo sapiens) (P04637 whole entry, looked up): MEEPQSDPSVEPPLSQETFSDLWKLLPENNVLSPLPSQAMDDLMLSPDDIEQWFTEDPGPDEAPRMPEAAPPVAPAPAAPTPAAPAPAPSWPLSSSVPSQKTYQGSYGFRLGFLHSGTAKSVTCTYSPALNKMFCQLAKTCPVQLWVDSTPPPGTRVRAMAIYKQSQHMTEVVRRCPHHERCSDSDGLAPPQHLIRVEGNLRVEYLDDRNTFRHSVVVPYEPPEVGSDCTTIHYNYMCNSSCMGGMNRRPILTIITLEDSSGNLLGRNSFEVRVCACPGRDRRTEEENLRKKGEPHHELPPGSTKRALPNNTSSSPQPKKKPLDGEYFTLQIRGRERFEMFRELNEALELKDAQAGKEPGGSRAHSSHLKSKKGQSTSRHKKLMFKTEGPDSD

Test [14] can be described thus: TOX21_p53_BLA_p3_viability: Viability Assessment in the Tox21 HCT-116 p53 Agonism Beta-lactamase Assay, Phase 3 (AID 2283593; active = hit-call score of the fitted dose curve at least 0.9, where 1 is the maximum;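 also: cells exposed to compound for 16 h before reading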). A digest of the protocol:
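Cellular ATP was quantified by CellTiter-Glo luminescence, read after 30 min at room temperature. Beforehand, HCT116 cells (4000/well) received compound 5 h post-seeding, 217-fold diluted from DMSO, then incubated 16 h at 37C.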

Test [15] deals with Cellular tumor antigen p53 (Homo sapiens) (UniProt P04637). Put plainly: TOX21_p53_BLA_p3_ratio: Tox21 HCT-116 p53 Agonism Beta-lactamase Assay, Ratio, Phase 3 (AID 2283596; active = hit-call score of the fitted dose curve at least 0.9, where 1 is the maximum). The method in brief:
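HCT116 p53-bla cells (4000/well) given compound in DMSO (217-fold dilution) after 5 h, incubated 16 h at 37C. CCF4-AM substrate 2 h at room temperature; 460/530 nm emission ratio, gain fitted against DMSO.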

A short description of test [16]: TOX21_p53_BLA_p4_viability: Viability Assessment in the Tox21 HCT-116 p53 Agonism Beta-lactamase Assay, Phase 4 (AID 2283597; active = hit-call score of the fitted dose curve at least 0.9, where 1 is the maximum;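 also: hits lower the luminescence signal meaning cytotoxicity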). A digest of the protocol: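 Following a 16 h exposure at 37C, the treated HCT116 wells were first read for the FRET ratio. They were then lysed with CellTiter-Glo, and ATP luminescence was recorded after 30 min at room temperature.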
The target of test [17] is Cellular tumor antigen p53 (Homo sapiens) (UniProt P04637). The test is described as follows: TOX21_p53_BLA_p5_ratio: Tox21 HCT-116 p53 Agonism Beta-lactamase Assay, Ratio, Phase 5 (AID 2283599; active = hit-call score of the fitted dose curve at least 0.9, where 1 is the maximum). The method in brief: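 Beta-lactamase reporter ratio (blue 460 nm over green 530 nm, 405 nm excitation) after 2 h CCF4-AM loading, in HCT-116 cells exposed 16 h at 37 C to compounds pinned at 217-fold dilution. Increases relative to DMSO baseline scored.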

Test [18] is described as follows: TOX21_p53_BLA_p5_viability: Viability Assessment in the Tox21 HCT-116 p53 Agonism Beta-lactamase Assay, Phase 5 (AID 2283600; active = hit-call score of the fitted dose curve at least 0.9, where 1 is the maximum). The method in brief: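 After the 460/530 nm beta-lactamase measurement, the wells received an ATP-detection luciferase reagent; signal was read 30 min later at RT. Compound treatment lasted 16 h on cells pre-incubated 5 h post-seeding.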

Results filed as inconclusive are left out. Activity calls are given as the source filed them. The calls were made as follows, unless noted: active = hit-call score of the fitted dose curve at least 0.9, where 1 is the maximum; inactive = score below 0.9.

What is called AC50 is the midpoint of the concentration-response curve, whichever way the signal moves.

On to `CCOCN(C(=O)CS(=O)(=O)O)c1c(C)cccc1CC`, for which the compound was classed as inactive in test [1].

As to `CCN(CC)c1ccc(C=O)c(O)c1`, the outcome in test [1] was inactive.

`CCc1ccc(C)nc1`: the outcome in [1] was inactive.

Regarding `O=c1[nH]cccc1O`, the AC50 in test [2] was 8.85 µM (active); in test [3] it was 6.71 µM (active); in test [4], 8.78 µM (active); in test [6] it was 5.07 µM (active). For the same compound, the result in test [5], in test [7], in test [8], in test [9] and in [1] was inactive.

Take `Nc1c(Br)cc([N+](=O)[O-])cc1Br`: the call in test [1] was inactive.

Regarding `OCCCc1cccnc1`, in test [1], the call was inactive.

Regarding `COc1ccccc1C=O`, the call in test [1] was inactive.

As to `O=c1cccc[nH]1`, the result in test [1] was inactive.

As for `Cc1cnccn1`, the compound was called inactive in test [1].

Consider `CC(=O)c1ccccc1N`, for which the outcome in test [1] was inactive.

With `OCCC(O)CO` (stereo unspecified), the outcome in [2], in [3], in [4], in test [5], in test [6] and in [9] was inactive.

Turning to `OCCCCl`, in test [1], the compound was classed as inactive.

Consider `O=C(c1ccccc1)c1ccc(Cl)cc1`, for which the call in test [2], in test [3], in test [10], in test [5], in test [6] and in [9] was inactive. For the same compound, in [11], the compound was called inactive. Further, the concentration at half-maximal activity (AC50) in [4] was 37.9 µM (active).

As to `CCn1c2ccccc2c2ccccc21`, the AC50 in test [2], in test [4], in [10] and in test [11] was 50 µM (active) throughout. Moreover, the compound was called inactive in test [3], in [5], in [6], in [9] and in test [1].

Take `CCCCCCCCCCCC(=O)Cl`: in [1], the result was inactive.

With `Cc1ccc(S(=O)(=O)C(I)I)cc1`, in test [1], the AC50 is 62.8 µM (active).

On to `CC(=O)C=O`, for which, in test [1], the call was inactive.

Turning to `CCN(CC)c1ccc(C=O)cc1`, the compound was called inactive in [2], in test [3], in test [4], in test [10], in test [5] and in test [7]. The compound was called inactive in test [8], in [9], in [11] and in [1]. Besides, the AC50 in [6] is 59.2 µM (active).

`Cc1cc(O)c(C(C)(C)C)cc1C(C)(C)C`: the outcome in test [2], in [3], in [4], in test [10], in test [5] and in [6] was inactive. Further, the call in [7], in [8], in [11] and in test [1] was inactive. Also, the AC50 was 2.64 µM (active) in test [9]; 40.6 µM (active) in [12]; 70.8 µM (active) in test [13]; 87 µM (active) in [14]; 87.3 µM (active) in test [15]; 30.9 µM (active) in [16]. Further, the figures for the AC50 in [17] and in test [18] were 57.2 µM (active) and 34.3 µM (active), respectively.

In the case of `CC1=CCC(=O)O1`, the result in [1] was inactive.

Take `Oc1ccc2c(c1)CCC2`: the result in [2], in test [10], in [5], in test [6], in [8] and in test [11] was inactive. Also, the compound was classed as inactive in [1]. Moreover, in test [7], the AC50 is 39.1 µM (active).

Consider `CSc1ccc(O)cc1C`, for which the compound was classed as inactive in [2], in [3], in test [4], in test [6], in [9] and in test [11]. In [1], the compound was called inactive. Besides, the AC50 was 78 µM (active) in test [10], 37.6 µM (active) in test [5], 28.2 µM (active) in [7] and 26.7 µM (active) in [8].

Turning to `Brc1ccccn1`, the compound was called inactive in test [1].

Turning to `Nc1cccnc1N`, the compound was called inactive in test [2], in [3], in test [4], in test [5], in [6] and in test [9]. The outcome in [1] was inactive.

Take `CN1CN(C)CN(C)C1`: the compound was classed as inactive in test [2], in test [3], in test [4], in [5], in test [6] and in test [7]. Besides, the call in [8], in [9] and in [1] was inactive.

On to `Oc1ccc(C2(c3ccc(O)c(C4CCCCC4)c3)CCCCC2)cc1C1CCCCC1`, for which the half-maximal activity concentration (AC50) in test [1] is 33.8 µM (active).

With `CN(C)C(C)(C)CO`, the outcome in [1] was inactive.

In the case of `CC(C)=CCCC(C)O` (stereo unspecified), in [1], the call was inactive.

For `O=C(Cl)c1ccc(Cl)cc1Cl`, the compound was called inactive in [1].

For `N#CCCOCCC#N`, the outcome in [1] was inactive.

With `CC(C)C(=O)OCc1ccccc1`, in test [1], the compound was called inactive.

As for `CCCC(=O)OCC(COC(=O)CCC)OC(=O)CCC`, the outcome in test [1] was inactive.

Regarding `CCN(CC)c1ccc(N=Nc2ccccc2)cc1`, the AC50 in test [2] is 10 µM (active). For the same compound, the compound was classed as inactive in [3], in [4], in test [10], in test [5], in test [6] and in test [7]. Besides, the compound was called inactive in test [8], in test [9], in test [11] and in test [1].

Take `CCCCCCCCCCCCCCCCC`: the outcome in test [14], in test [15] and in test [17] was inactive.

As for `O=C=NCc1cccc(CN=C=O)c1`, the call in test [1] was inactive.

In the case of `Brc1nc2ccccc2s1`, the call in test [1], in [12], in [13], in [14], in [15] and in test [16] was inactive. The outcome in test [17] and in [18] was inactive.

For the origin of these results see PubChem BioAssay (EPA / NIEHS).
